Measured values as given in PubChem BioAssay.
Active and inactive are the calls of the source.

Assays:
[1] = compound effects on lung adenocarcinoma cell viability – A549, calcein-AM fluorescence, 48 h, basal, profiling panel (AID 1162); conditions: higher = more signal
[2] = compound effects on differentiated 3T3-L1 adipocyte viability – cell-based, 3T3-L1 adipocytes, calcein-AM fluorescence, 48 h, basal, profiling panel (AID 1163); conditions: 3T3-L1 adipocytes viability, higher = more signal
[3] = compound effects on hepatocellular carcinoma cell viability – HepG2, calcein-AM fluorescence, 48 h, basal, profiling panel (AID 1164); conditions: higher = more signal
[4] = compound effects on multiple myeloma cell viability – MM1S, calcein-AM fluorescence, 48 h, basal, profiling panel (AID 1165); conditions: higher = more signal
[5] = calcein-AM signal in unstimulated myeloma cells – cell-based, calcein-AM fluorescence, 48 h, PK04 Diversity Set, profiling panel (AID 1166); conditions: RPMI8226 myeloma viability, higher = more signal;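 also: cells grown under basal conditions without added stimulus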
[6] = JC-1 mitochondrial signal, unstimulated HepG2 cells – cell-based, JC-1 fluorescence, 24 h, 100 nL compound, profiling panel (AID 1167); conditions: HepG2 mitochondrial potential, higher = more signal
[7] = JC-1 mitochondrial signal, unstimulated adipocytes – cell-based, JC-1 fluorescence, 3T3-L1 adipocytes, 24 h, 100 nL compound, profiling panel (AID 1168); conditions: JC-1 mitochondrial fluorescence, higher = more signal, called active from +8 up or from −8 down
[8] = JC-1 mitochondrial signal, unstimulated myeloma cells – cell-based, JC-1 fluorescence, RPMI8226, 24 h, 100 nL compound, profiling panel (AID 1169); conditions: JC-1 mitochondrial potential fluorescence, higher = more signal
[9] = JC-1 mitochondrial signal, unstimulated MM1S myeloma – cell-based, JC-1 fluorescence, 24 h, 100 nL compound, profiling panel (AID 1170); conditions: MM1S mitochondrial potential, higher = more signal
[10] = resazurin metabolic signal in A549 cells – cell-based, resazurin fluorescence, 24 h, PK04 Diversity Set, profiling panel (AID 1171); conditions: A549 viability, higher = more signal, called active from +8 up or from −8 down
Also: test concentration not given here.

| SMILES | z-score [1] | z-score [2] | z-score [3] | z-score [4] | z-score [5] | z-score [6] | z-score [7] | z-score [8] | z-score [9] | z-score [10] |
| --- | --- | --- | --- | --- | --- | --- | --- | --- | --- | --- |
| CC(=O)N1Cc2ccccc2C[C@@]2(COC(c3ccc(OCCCO)cc3)=N2)C1=O | 1.23 | 1.93 | 2.01 | -2 | 0.151 | 0.933 | 1.59 (inactive) | -0.894 | -0.394 | 0.89 (inactive) |
| O=C1OCC=C[C@H]2OC34C=CCN(CCN5CCOCC5)C(=O)[C@H]3N(CCCO)C(=O)[C@@H]4[C@@H]12 (stereo not given in full) | 0.74 | 1.38 | 0.811 | 1.11 | -1.16 | -0.326 | 0.584 (inactive) | 0.676 | 0.57 | -1.38 (inactive) |
| O=C1NC(=O)C2C1C=CC(C(O)C(c1ccccc1)c1ccccc1)N2Nc1ccc(Cl)cc1Cl (stereo not given) | -2.92 | 0.205 | -2.7 | -3.71 | -4.14 | -3.99 | -0.283 (inactive) | -0.925 | -0.133 | -1.18 (inactive) |
| CCCN1C(=O)[C@]2(CCS(=O)(=O)c3ccccc3)N=C(c3ccc(OCCCO)cc3)O[C@@H]2c2ccccc21 | 1.27 | 1.86 | -0.801 | 0.0361 | -1.97 | 0.28 | -0.494 (inactive) | -0.917 | -1.28 | -1.57 (inactive) |
| O=C(NCc1ccccc1)[C@@]1(CCS(=O)(=O)c2ccccc2)N=C(c2ccc(OCCCO)cc2)O[C@H]1c1ccccc1 | 0.364 | -0.153 | -0.203 | -0.335 | -0.672 | 1.17 | 0.802 (inactive) | -0.935 | -1.58 | -0.541 (inactive) |
| C=CCN1C(=O)[C@]2(O[C@H](CCO)[C@@H]([Si](C)(C)c3ccc(OC)cc3)[C@@H]2C)c2cc(N3CCCCC3=O)ccc21 | -1.25 | 0.257 | -2.15 | -2.54 | -3.82 | -0.61 | -0.305 (inactive) | -0.982 | -1.63 | -3.52 (inactive) |
| COc1ccc(C(=O)Nc2ccc(CN3C(=O)[C@@]4(O[C@@H](CCO)[C@H]([Si](C)(C)c5ccc(OC)cc5)[C@H]4C)c4ccccc43)cc2)cc1 | -4.06 | -0.736 | -4.64 | -2.64 | -4.32 | -2.53 | 1.16 (inactive) | -1.12 | -2.2 | -3.84 (inactive) |
| C=CCN1C(=O)[C@@]2(O[C@@H](CCO)[C@H]([Si](C)(C)c3ccc(OC)cc3)[C@H]2C)c2cc(NC(=O)c3ccc(OC)cc3)ccc21 | -0.52 | -0.196 | -4.47 | -2.73 | -4.36 | -1.69 | 1.58 (inactive) | -1.02 | -1.97 | -2.27 (inactive) |
| COc1ccc(C(O)C2C=CC3C(=O)NC(=O)C3N2Nc2ccccn2)cc1 (stereo not given) | -0.483 | -0.0402 | -0.454 | -0.632 | 0.202 | -0.69 | -0.0063 (inactive) | -0.143 | 0.0564 | -0.582 (inactive) |
| COCCCN1C(=O)[C@@]2(Cc3ccccc31)c1ccccc1C(=O)N(Cc1ccccc1C(F)(F)F)[C@H]2c1ccc(CO)cc1 | -0.84 | -1.15 | -0.539 | -0.155 | -0.259 | -0.451 | 0.801 (inactive) | 0.799 | 0.148 | -0.356 (inactive) |
| CN1C(=O)C2C=CC(C(O)c3ccc(-c4ccccc4)s3)N(N(c3ccccc3)c3ccccc3)C2C1=O (stereo not given) | 0.281 | -0.905 | 0.391 | -0.616 | 0.275 | 0.748 | -1.98 (inactive) | -1.05 | -0.434 | -0.434 (inactive) |
| Cc1ccc(S[C@]2(C(=O)NCCN3CCOCC3)CC(=O)N(Cc3ccccc3)[C@@H]2c2ccc(CO)cc2I)cc1 | -0.242 | 1.1 | -0.705 | -2.08 | -2.5 | 0.119 | -0.688 (inactive) | -0.383 | -2.44 | 0.394 (inactive) |
| CC(=O)n1cc(C(O)C2C=CC3C(=O)N(C)C(=O)C3N2Nc2ccccc2)c2ccccc21 (stereo not given) | -0.617 | -0.652 | -0.804 | 0.305 | -1.25 | -1.58 | -0.454 (inactive) | -0.0553 | 0.118 | -0.162 (inactive) |
| COC(=O)[C@@]1(Cc2ccccc2)[C@H]2c3cc(C(=O)N4CCCC4)n(Cc4cccc5ccccc45)c3C[C@H]2CN1C(=O)c1ccccc1 | -0.692 | -0.57 | -0.824 | -1.42 | -3.92 | 1.04 | -2.12 (inactive) | -0.784 | -1.74 | -1.19 (inactive) |
| C=C(CCCC)C(=O)CC[C@H](OC(C)=O)c1cccc(OCCO)c1 | -0.0802 | 1.62 | -0.889 | -1.12 | -1.18 | -0.525 | 0.906 (inactive) | 0.139 | -0.964 | -0.252 (inactive) |
